Only some compounds are listed: those with a hit (about 1.8% of all), similar ones and a draw of the others.
VLA-4 inh – inhibition in a human VLA-4 binding assay; P13612; inhibition, % (about 7 µM as worked out from the volumes in the protocol); VLA-4 expressing cells, ligand binding flow cytometry; actives 0.2% (n = 330,000); AID 2557; in the data active = inhibition above about 50%
A3A deaminase – human APOBEC3A DNA deaminase inhibition | actives 0.41% (n = 330,000) | recombinant A3A, FAM/TAMRA ssDNA deamination fluorescence | AID 493011 | inhibition, % at 20 µM;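 active = at least 40% inhibition at 20 µM here, with at most 30% in a related deaminase screen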
Target sequence (P31941 whole entry, looked up): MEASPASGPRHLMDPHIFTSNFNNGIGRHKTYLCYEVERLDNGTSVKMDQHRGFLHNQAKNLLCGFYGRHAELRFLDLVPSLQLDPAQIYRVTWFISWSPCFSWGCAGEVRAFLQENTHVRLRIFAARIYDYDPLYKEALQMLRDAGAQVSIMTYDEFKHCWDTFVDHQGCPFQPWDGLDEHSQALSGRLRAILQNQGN
MIN6 prolif-1 – induces beta-cell replication in MIN6 cells | actives 0.29% (n = 330,000) | MIN6 cells proliferation, ATPlite luminescence, 48 h; cells starved in 0.2% serum; 100% = growth in 10% serum | proliferation, % at 10 µM;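 active = compounds whose signal lies at least 3.5 SD above the mean of all wells on their plate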
NRP1-CendR mod – NRP-1/CendR interaction modulation; AID 602438; inhibition, % at 25 µM; O14786; FAM-RPARPAR peptide binding to NRP-1, fluorescence polarization; actives 0.85% (n = 360,000);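 active = inhibition or corrected inhibition above about 18%, plus a signal ratio from 0.5 to 1.5, limit read from the data, passing the limit was not always enough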
APOBEC3G inh – blocks human APOBEC3G single-stranded DNA deamination; Q9HC16; inhibition, % at 20 µM; actives 0.28% (n = 330,000); recombinant A3G, ssDNA deamination FAM/TAMRA fluorescence;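 active = inhibition of at least 40% at 20 µM, with no more than 30% in the related APOBEC3A deaminase screen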
Target sequence (Q9HC16 whole entry, looked up): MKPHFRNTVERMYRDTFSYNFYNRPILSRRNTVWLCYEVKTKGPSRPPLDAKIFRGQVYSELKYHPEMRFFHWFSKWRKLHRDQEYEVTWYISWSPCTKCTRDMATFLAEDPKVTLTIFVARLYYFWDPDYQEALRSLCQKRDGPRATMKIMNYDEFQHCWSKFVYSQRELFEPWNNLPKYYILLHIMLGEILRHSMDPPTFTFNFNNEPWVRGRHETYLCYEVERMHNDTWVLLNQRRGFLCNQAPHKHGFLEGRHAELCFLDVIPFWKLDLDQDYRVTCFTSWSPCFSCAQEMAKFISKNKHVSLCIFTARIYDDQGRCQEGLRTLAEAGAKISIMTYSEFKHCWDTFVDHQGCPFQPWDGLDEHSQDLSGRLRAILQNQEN
MIN6 prolif-2 – confirmation of inducers of beta-cell replication in MIN6 cells | shares compounds with MIN6 prolif-1 | MIN6 beta-cell proliferation, ATPlite luminescence, 48 h; cells kept in 0.2% serum; scaled between 0.2% and 10% serum | proliferation increase, % at 50 µM | 920 tested, under 10 active;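 active = proliferation increase above 40% at any of the four tested concentrations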
Large screens that a line does not name were inactive (follow-up assays come after a bar, where shown); ! = not confirmed by another sample.

COc1ccc(/C=C/C(=O)C(C)(C)C)cc1OC	MIN6 prolif-1 6.6 | MIN6 prolif-2 inactive
CC(OC(=O)c1ccc2c(c1)OCCO2)C(=O)NC1CCCCC1C (centres undefined)	none
CN(C(=O)COC(=O)CSc1ccc(C(N)=O)cc1[N+](=O)[O-])C1CCS(=O)(=O)C1 (centres undefined)	none
CCOc1ccc(CCN2C(=S)N([C@@H](CC(C)C)CN3CCC[C@@H]3CN3C(=S)NC[C@@H]3CC(C)C)C[C@@H]2Cc2ccc(O)cc2)cc1	NRP1-CendR mod 24 (no result: VLA-4 inh, A3A deaminase, MIN6 prolif-1, APOBEC3G inh)
CCN(CC)C(=S)SCC(=O)c1c(C)[nH]c2ccccc12	MIN6 prolif-1 0.0 | MIN6 prolif-2 inactive
COc1ccc(N2CCN(C(=O)COC(=O)CCc3ccccc3)CC2)cc1	none
OCc1cc(-c2ccccn2)no1	none (no result: VLA-4 inh)
CN(Cc1ccccc1)C(=O)c1nc[nH]c1C(=O)N1CCN(C(=O)OC(C)(C)C)CC1	NRP1-CendR mod 37
CC(Sc1ncnc2sccc12)C(=O)Nc1ccc(S(=O)(=O)N2CCOCC2)cc1 (centres undefined)	none (no result: VLA-4 inh, A3A deaminase, MIN6 prolif-1, APOBEC3G inh)
N#CC(C#N)=C1CCCc2sccc21	none (no result: VLA-4 inh, A3A deaminase, MIN6 prolif-1, APOBEC3G inh)
C[C@H]1CNC(=O)c2c(C(=O)N3CCN(C(=O)OC(C)(C)C)CC3)ncn21	none (no result: VLA-4 inh, A3A deaminase, MIN6 prolif-1, APOBEC3G inh)
COC(=O)c1ccc(CC2(C)C(=O)Nc3ccc(-c4cccc(C(F)(F)F)c4)cc32)o1 (centres undefined)	none (no result: VLA-4 inh, A3A deaminase, MIN6 prolif-1, APOBEC3G inh)
COc1ccc(Nc2cc(C)c3ccc(O)cc3n2)cc1	none
Cc1ccc(S(=O)(=O)N2CCN(C(=O)COC(=O)C3CCC3)CC2)cc1	none
CC(C)CC(C(=O)O)C(C)CC(=O)Nc1ccn(-c2ccccc2)n1 (centres undefined)	none
CCOc1ccc(NC(=O)CN2CCN(CC(=O)Nc3ccc(Cl)c(C(F)(F)F)c3)CC2)cc1	NRP1-CendR mod 21
CC1CCCCN1C(=O)COC(=O)c1cc([N+](=O)[O-])ccc1N (centres undefined)	MIN6 prolif-1 15 | MIN6 prolif-2 inactive
COCCn1c(SCCCc2ccccc2)nc2c1c(=O)[nH]c(=O)n2C	MIN6 prolif-1 5.5 | MIN6 prolif-2 inactive
Cc1cccc(OCCNS(=O)(=O)c2ccc(Cl)cc2)c1	none
COC(C/C=C/[C@H](O)[C@@H](C)OCc1ccccc1)OC	none
O/N=C/c1cn(-c2ccccc2)nc1-c1ccc2c(c1)OCCO2	MIN6 prolif-1 7.1 | MIN6 prolif-2 inactive
O=C(Cc1ccccc1)c1nnc(-c2ccccc2)o1	none
O=C(NC1CCS(=O)(=O)C1)C1CCCC1 (centres undefined)	none
CN1CCN(P(=O)(c2ccccc2)c2nc3ccccc3s2)CC1 (centres undefined)	MIN6 prolif-1 5.9 | MIN6 prolif-2 inactive
COc1ccccc1N(CC(=O)NCCSc1ccccn1)S(=O)(=O)c1ccccc1	MIN6 prolif-1 19 | MIN6 prolif-2 inactive
CN(C)C=NC(=O)c1[nH]c2ccc(Cl)cc2c1-c1ccccc1	none
Cc1ccc(NC(=O)C(C)N2C(=O)c3ccccc3C2=O)cc1 (centres undefined)	NRP1-CendR mod 27
CCOC(=O)N1CCN(C(=O)c2cc3n(n2)C(C(F)(F)F)CC(c2ccc4c(c2)OCO4)N3)CC1 (centres undefined)	NRP1-CendR mod 22
CC(=O)C[C@H](O)CC(=O)[C@@H]1OC(=O)CCCCCCCCc2ccccc21	none
Cc1ccsc1/C=N/NC(=O)CNC(=O)c1cccc([N+](=O)[O-])c1C	VLA-4 inh 56, MIN6 prolif-1 8.1 | MIN6 prolif-2 inactive
COc1ccc(C(=O)Nc2ccc(Cl)cc2C(=O)N2CCOCC2)cc1	none
CCCn1ncc(OC)c(Cl)c1=O	NRP1-CendR mod 22.2
Cn1ccc2c(-c3ccc(F)cc3)cc3c(c21)C1CCC3C1 (centres undefined)	none (no result: VLA-4 inh, A3A deaminase, MIN6 prolif-1, APOBEC3G inh)
COc1ccc(C(CNC(=O)Nc2cccc(C)c2)N2CCN(C)CC2)cc1 (centres undefined)	none
CC(=O)c1cccc(NC(=O)Nc2cccnc2)c1	MIN6 prolif-1 7.9 | MIN6 prolif-2 inactive
O=C(NC1CCCC1)C1CCCN(S(=O)(=O)c2cccc3cccnc23)C1 (centres undefined)	MIN6 prolif-1 9.5 | MIN6 prolif-2 inactive
COC(=O)c1ccc(Cn2nnc3c(=O)[nH]c(C4CCCN(S(=O)(=O)c5ccc(C)cc5)C4)nc32)cc1 (centres undefined)	MIN6 prolif-1 11 | MIN6 prolif-2 inactive
Cc1sc2ncn(CC(=O)NCC(=O)N3CCN(c4ccccc4F)CC3)c(=O)c2c1C	none
CC(C)(C)OC(=O)N1CCN(C(=O)c2[nH]cnc2C(=O)N[C@@H](Cc2ccccc2)C(=O)OCc2ccccc2)CC1	none
Nc1ccc(-c2nnnn2-c2ccc(N)cc2)cc1	MIN6 prolif-1 5.3 | MIN6 prolif-2 inactive
O=C(Nc1ccc(-c2ccco2)cc1)C1CCCN(Cc2ccc(CO)o2)C1 (centres undefined)	MIN6 prolif-1 11 | MIN6 prolif-2 inactive
Cc1cc(S(=O)(=O)N2CCN(CC(=O)NCCc3cccs3)CC2)ccc1Br	none
COc1ccccc1C(=O)NCC(C)(C)CN=C1NS(=O)(=O)c2ccccc21	MIN6 prolif-1 6.6 | MIN6 prolif-2 inactive
COc1cc(CCCN2C(=O)C(=O)NC[C@@H]2Cc2ccc(O)cc2)cc(OC)c1OC	none
Clc1ccc(-c2nnc(CNC3CC3)o2)cc1	MIN6 prolif-1 9.5 | MIN6 prolif-2 inactive
COc1ccc(C(=O)NCCCNC(=O)c2cnccn2)cc1Br	MIN6 prolif-1 9.2 | MIN6 prolif-2 inactive
Cc1nn(C)c(C(=O)NNC(=O)Nc2cccc(C(F)(F)F)c2)c1Cl	none
CC(C)Nc1nc(NC(C)C)nc(Nn2cnnc2)n1	none
CN(Cc1ccco1)S(=O)(=O)c1nnc(NC(=O)c2ccccc2Cl)s1	none
CCC(=O)Nc1ccc(NC(=S)NC(=O)c2cc3ccccc3o2)cc1	MIN6 prolif-1 0.0 | MIN6 prolif-2 inactive
O=C(NCc1ccc(F)cc1)C(c1ccccc1)N(C(=O)c1csnn1)c1ccccc1 (centres undefined)	none
Cc1ccc(OCCNC(=O)CNC(=O)c2ccc3c(c2)OCO3)cc1	MIN6 prolif-1 11 | MIN6 prolif-2 inactive
COc1cccc(C2CC(c3ccccc3Cl)n3nnnc3N2)c1 (centres undefined)	none
COC(=O)C1=C(C)NC(C)=C([N+](=O)[O-])C1c1ccccc1C(F)(F)F (centres undefined)	MIN6 prolif-1 14! | MIN6 prolif-2 inactive
COc1cc(C=Nc2cccc([N+](=O)[O-])c2C)ccc1OC(C)=O	MIN6 prolif-1 6.4 | MIN6 prolif-2 inactive
Cn1nnnc1SCC(=O)Nc1ccc(Br)cc1Br	none
CCc1cc(C(=O)Nc2cc(S(=O)(=O)N3CCOCC3)ccc2N2CCN(CC)CC2)sc1C	none (no result: VLA-4 inh, A3A deaminase, MIN6 prolif-1, APOBEC3G inh)
